Compound activity deposited in PubChem by National Center for Advancing Translational Sciences (NCATS).
In the library only some 10% were active in any assay of this set; here they are far more common.
SARS PLP yeast = qHTS of Yeast-based Assay for SARS-CoV PLP; S. cerevisiae expressing SARS-CoV PLpro, growth rescue; Potency, µM (top dose mostly 32.9 µM), without a hit: at the top dose activity, positive = growth rescue, usual class: activators; 330,000 tested, 0.19% active; AID 485353, 2010; also: 0% is about no effect; nearly all actives have a fitted effect of over 55% in size
Pf growth 96h = Primary qHTS for delayed death inhibitors of the malarial parasite plastid, 96 hour incubation; AID 504834, 2011; P. falciparum luciferase reporter growth, 96 h; 320,000 tested, 6.9% active; Potency, µM (doses to about 28.7 µM), for inactives: at the top dose activity change, negative = inhibition, usual class: inhibitors; active = well fitted inhibition curve with a large enough effect; inconclusive = small, poorly fitted or top-dose-only effect, or another doubt; inactive = no such curve, though single readings can be large or run the other way; also: % is scaled to controls: 0 for no effect and ±100 for the full control effect
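96 h incubation, 37 C, 5% CO2, of luciferase-reporter P. falciparum-infected RBCs (2% hematocrit, 0.05% parasitemia final) with test compounds; endpoint luminescence.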
Pf growth 48h = Primary qHTS for delayed death inhibitors of the malarial parasite plastid, 48 hour incubation | P. falciparum luciferase growth in erythrocytes, 48 h | Potency, µM (top dose mostly 28.7 µM), without a hit: at the highest dose activity change, negative = inhibition, most hits filed as inhibitors | 310,000 tested, 5.9% active; active = well fitted inhibition curve with a large enough effect; inconclusive = small, poorly fitted or top-dose-only effect, or another doubt; inactive = no such curve, though single readings can be large or run the other way; also: % is scaled to controls: 0 for no effect and ±100 for the full control effect
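Cell-based growth assay: transgenic P. falciparum expressing firefly luciferase, cultured in red cells within RPMI 1640 containing 0.5% w/v Albumax, 24 mM bicarbonate and gentamycin. A drop in luciferase activity indicates inhibition.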
NS1 function inh = qHTS Assay for Inhibitors of Influenza NS1 Protein Function. Potency, µM (series often up to 46.1 µM), inactives show top-dose activity, positive = more growth. 270,000 tested, 0.4% active; also: actives are rising curves; nearly all actives have a fitted effect of over 50% in size
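S. cerevisiae expressing influenza A NS1, grown in glucose, washed, then diluted 1:100 into pH 6.0 -URA galactose medium with 23 nl compound. Growth recovery read as OD600; NS1-free strain serves as control.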
Numbers without * were called inactive; [ ] = remark or other dose. Unless noted, calls follow the shape of the full dose curve. Potency is read from the fitted curve at half-maximal effect.

How did COc1ccc(OC)c(S(=O)(=O)N2CCC(c3nc4ccccc4[nH]3)CC2)c1 do in these assays?
SARS PLP yeast: -7%; Pf growth 96h: 10µM*; Pf growth 48h: inconclusive

How did CC1CCCC(NC(=S)NC(=O)c2ccco2)C1C (configuration not stated) do in these assays?
SARS PLP yeast: 1%

What do the screens show for `CCOC(=O)C1CCCN(C2=NC(=O)/C(=C/c3ccc(O)c(OCC)c3)S2)C1` (configuration not stated)?
SARS PLP yeast: -2%; Pf growth 96h: 13%; Pf growth 48h: inconclusive; NS1 function inh: -15%

Results for COc1ccc(C(=O)Nc2cccc(OC)c2)cc1 ?
SARS PLP yeast: -13%; Pf growth 96h: 12%; NS1 function inh: -50%

How did COCCN=c1scc(-c2cc(OC)c(OC)c(OC)c2)n1/N=C/c1c(C)[nH]c2ccccc12 do in these assays?
SARS PLP yeast: -19%; Pf growth 96h: 2.6µM*; Pf growth 48h: 7.4µM*; NS1 function inh: inconclusive

Results for CCc1ccc(Nc2nc(N3CCOCC3)nc(N3CCOCC3)n2)cc1 ?
SARS PLP yeast: -4%; Pf growth 96h: 9.3µM*; Pf growth 48h: -26%; NS1 function inh: 1%

Results for Cc1ccc(S(=O)(=O)NCc2ccccc2)cc1C(=O)N1CCCC(C(F)(F)F)C1 (configuration not stated) ?
SARS PLP yeast: 0%; Pf growth 96h: -3%; Pf growth 48h: inconclusive

How did CCOC(=O)N1CCN(C(=O)C2CCN(C(=O)c3ccc(C(C)(C)C)cc3)CC2)CC1 do in these assays?
SARS PLP yeast: 1%; Pf growth 96h: -17%; Pf growth 48h: 9.3µM*; NS1 function inh: -11%

Results for C(=N\Nc1nc(N2CCCCC2)nc(N2CCCCC2)n1)/c1c[nH]c2ccccc12 ?
SARS PLP yeast: -4%; Pf growth 96h: 6.6µM*; Pf growth 48h: inconclusive; NS1 function inh: 0%

What do the screens show for `COc1ccc(N(C)S(=O)(=O)c2c(C)[nH]c(=O)[nH]c2=O)cc1`?
SARS PLP yeast: 0%; Pf growth 96h: inconclusive; Pf growth 48h: 27%; NS1 function inh: 0%

Results for COc1cccc(-c2nnc(SCC(=O)NC3CCS(=O)(=O)C3)n2C)c1 (configuration not stated) ?
SARS PLP yeast: 2%; Pf growth 96h: -5%; Pf growth 48h: -13%

What do the screens show for `CCOC(=O)c1[nH]cnc1C(=O)NC1CCN(C(=O)OC(C)(C)C)CC1`?
SARS PLP yeast: 2%; Pf growth 96h: inconclusive; Pf growth 48h: -8%

How did O=C1CCC(=O)N1CCSC(=S)N1CCSCC1 do in these assays?
SARS PLP yeast: 0%; Pf growth 96h: 65%; Pf growth 48h: 37%; NS1 function inh: -5%

What do the screens show for `N=C(N)SCc1ccc(Cl)cc1Cl`?
SARS PLP yeast: 9%; Pf growth 96h: 10µM*; Pf growth 48h: inconclusive; NS1 function inh: 8%

What do the screens show for `Cc1ccc(S(=O)(=O)N(C)c2ccc3c(ncn3C)c2[N+](=O)[O-])cc1`?
SARS PLP yeast: 1%; Pf growth 96h: inconclusive; Pf growth 48h: inconclusive

Results for Cc1ccccc1OCCC(=O)Nc1cc(S(=O)(=O)N2CCOCC2)ccc1OC(C)C ?
SARS PLP yeast: 1%; Pf growth 96h: 13µM*; Pf growth 48h: 15µM*; NS1 function inh: -6%

Results for Clc1ccccc1Nc1nc(-c2ccncc2)nc2ccccc12 ?
SARS PLP yeast: -6%; Pf growth 96h: inconclusive; Pf growth 48h: 13µM*; NS1 function inh: -6%

What do the screens show for `CSCCC(NC(=O)c1ccco1)C(=O)N1CCN(C(c2ccccc2)c2ccccc2)CC1` (configuration not stated)?
SARS PLP yeast: -5%; Pf growth 96h: 2.1µM*; Pf growth 48h: 8.3µM*

What do the screens show for `O=C1CSC(c2c(F)cccc2Cl)N1c1cccc(F)c1` (configuration not stated)?
SARS PLP yeast: 6%; Pf growth 96h: 12µM*; Pf growth 48h: inconclusive; NS1 function inh: -1%

How did COc1ccc(S(=O)(=O)N(CC(=O)NC2CCCC2)c2ccccc2OC)cc1 do in these assays?
SARS PLP yeast: inconclusive; Pf growth 96h: 12µM*; Pf growth 48h: inconclusive; NS1 function inh: -3%

Results for CCOCCCNS(=O)(=O)c1ccc(NC(=O)c2ccccc2)cc1 ?
SARS PLP yeast: 1%; Pf growth 48h: inconclusive; NS1 function inh: 2%

Results for C[C@]12CCC(=O)C=C1CC[C@@H]1[C@@H]2[C@@H](O)C[C@@]2(C)[C@H]1CC[C@]2(O)C(=O)COP(=O)(O)O ?
Pf growth 96h: 7.6µM*; Pf growth 48h: 5%

Results for O=C(CSc1ccccc1F)NC(=O)NCc1ccco1 ?
SARS PLP yeast: 0%; Pf growth 96h: 33%; Pf growth 48h: -11%; NS1 function inh: 2%

What do the screens show for `CC(Oc1cc2oc(=O)cc(-c3ccccc3)c2cc1Cl)C(=O)NCC1CCC(C(=O)O)CC1` (configuration not stated)?
SARS PLP yeast: 4%; Pf growth 96h: inconclusive; Pf growth 48h: -5%; NS1 function inh: 6%

What do the screens show for `O=c1cc(/C=C/c2c(F)cccc2Cl)[nH]c2ccccc12`?
SARS PLP yeast: -12%; Pf growth 96h: 6%; Pf growth 48h: 0.93µM*; NS1 function inh: -12%

How did COc1ccc(S(=O)(=O)N2CCC(C(=O)N3CCOCC3)CC2)cc1 do in these assays?
SARS PLP yeast: 18%; Pf growth 48h: 28%; NS1 function inh: -15%

How did Cc1ccnc(NS(=O)(=O)c2ccc(N=[N+]=[N-])cc2)n1 do in these assays?
NS1 function inh: -9%

How did CCOC(=O)c1[nH]c2ccc(F)cc2c1NC(=O)CN1CCc2cc(OC)c(OC)cc2C1 do in these assays?
SARS PLP yeast: -2%; Pf growth 96h: inconclusive; Pf growth 48h: 12µM*; NS1 function inh: -16%

Results for Cc1nc(N2CCC(C)CC2)c2nnn(Cc3ccccc3)c2n1 ?
SARS PLP yeast: -95%; Pf growth 96h: 15µM*; Pf growth 48h: 12µM*; NS1 function inh: -31%

Results for COCCn1c(SCC(=O)NC2(C#N)CCCCC2)nc2ccccc2c1=O ?
SARS PLP yeast: 9%; Pf growth 96h: 10%; Pf growth 48h: -21%

Results for COc1cccc(N2CCN(S(=O)(=O)c3ccc4ccccc4c3)CC2)c1 ?
SARS PLP yeast: -1%; Pf growth 96h: 4%; Pf growth 48h: 12%

Results for Cc1nnc(NC(=O)C2CSC3(C)CCC(=O)N23)s1 (configuration not stated) ?
SARS PLP yeast: 0%; Pf growth 96h: inconclusive; Pf growth 48h: -1%
